Reference: PubChem BioAssay (NCI)
The panel holds about 83,000 compounds, 20% with a hit somewhere; the sample as a whole holds those more often.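 Values shown are percent growth following 48 h exposure of cells in 96-well plates to a single concentration of compound; below 10 was considered active.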 Calls of active or inactive are those of the source.

Assays:
Test in all cases: NCI-60 one-dose screen, 48 h (100 = growth as untreated, 0 = no growth, -100 = all killed)
Conditions in all cases: 10 µM unless noted
SR leukemia = tested on: SR leukemia
RPMI-8226 leukemia = tested on: RPMI-8226 leukemia
OVCAR-8 ovarian = tested on: OVCAR-8 ovarian
OVCAR-5 ovarian = tested on: OVCAR-5 ovarian
OVCAR-4 ovarian = tested on: OVCAR-4 ovarian
SK-OV-3 ovarian = tested on: SK-OV-3 ovarian
IGROV1 ovarian = tested on: IGROV1 ovarian
OVCAR-3 ovarian = tested on: OVCAR-3 ovarian
HS 578T breast = tested on: HS 578T breast
NCI/ADR-RES ovarian = tested on: NCI/ADR-RES ovarian
T-47D breast = tested on: T-47D breast
BT-549 breast = tested on: BT-549 breast
MDA-MB-435 melanoma = tested on: MDA-MB-435 melanoma
SW-620 colon = tested on: SW-620 colon
MCF7 breast = tested on: MCF7 breast
HCT-116 colon = tested on: HCT-116 colon
HCC-2998 colon = tested on: HCC-2998 colon
KM12 colon = tested on: KM12 colon

Measured: growth

COc1cc2nc3cc([N+](=O)[O-])ccc3c(NCCNCC(C)(C)O)c2cc1OC
active: SR leukemia -12.2% | RPMI-8226 leukemia -8.62% | OVCAR-8 ovarian -3.94% | OVCAR-5 ovarian 8.33% | OVCAR-4 ovarian -31.8% | IGROV1 ovarian -15.9% | OVCAR-3 ovarian -31.2% | HS 578T breast -2.1% | T-47D breast -3.16% | BT-549 breast -75.6% | MDA-MB-435 melanoma -86.8% | SW-620 colon -15.2% | MCF7 breast -14.1% | HCT-116 colon -20.9% | HCC-2998 colon -53.3%
inactive: SK-OV-3 ovarian 17.8% | NCI/ADR-RES ovarian 55%

Cc1ccc(-c2nc3nc(-c4ccc(Br)cc4)nc(N4CCCNCC4)c3o2)cc1
active: SR leukemia -32.2% | RPMI-8226 leukemia -36.9% | OVCAR-8 ovarian -45.6% | OVCAR-5 ovarian -44.4% | OVCAR-4 ovarian -94.2% | IGROV1 ovarian -75.6% | OVCAR-3 ovarian -95.1% | HS 578T breast -30.3% | NCI/ADR-RES ovarian -64.8% | T-47D breast -8.11% | MDA-MB-435 melanoma 7.5% | SW-620 colon -72.4% | MCF7 breast -75.8% | HCT-116 colon -79.8% | HCC-2998 colon -80.7%
inactive: SK-OV-3 ovarian 110% | BT-549 breast 99.5%

C=C[C@]1(C)C=C2CC[C@@H]3C(C)(C)C(=O)CC[C@@]3(C)[C@@H]2CC1
inactive: SR leukemia 102% | RPMI-8226 leukemia 98.3% | OVCAR-8 ovarian 103% | OVCAR-5 ovarian 111% | OVCAR-4 ovarian 102% | SK-OV-3 ovarian 111% | IGROV1 ovarian 11.3% | OVCAR-3 ovarian 109% | HS 578T breast 104% | NCI/ADR-RES ovarian 110% | T-47D breast 105% | BT-549 breast 126% | MDA-MB-435 melanoma 101% | SW-620 colon 105% | MCF7 breast 101% | HCT-116 colon 103% | HCC-2998 colon 107% | KM12 colon 98.6%

CC(=O)c1c(C)nc2ccccc2c1/C=C/c1cccc(C)c1
active: MDA-MB-435 melanoma 5.84%
inactive: SR leukemia 23.3% | RPMI-8226 leukemia 56% | OVCAR-8 ovarian 69.4% | OVCAR-5 ovarian 83.6% | OVCAR-4 ovarian 67.2% | SK-OV-3 ovarian 69.7% | IGROV1 ovarian 48.1% | OVCAR-3 ovarian 45.5% | HS 578T breast 62.5% | NCI/ADR-RES ovarian 29.8% | T-47D breast 38.6% | BT-549 breast 64.2% | SW-620 colon 29.4% | MCF7 breast 24.2% | HCT-116 colon 32.9% | HCC-2998 colon 79.4% | KM12 colon 52.1%

CC/C(=C(/c1ccc(O)cc1)c1ccc(OCCN2CCCCCC2)cc1)c1ccc(Cl)cc1
inactive: OVCAR-8 ovarian 83.6% | OVCAR-5 ovarian 75% | OVCAR-4 ovarian 87.4% | SK-OV-3 ovarian 96.4% | IGROV1 ovarian 77.3% | OVCAR-3 ovarian 61% | HS 578T breast 85.3% | NCI/ADR-RES ovarian 84.5% | T-47D breast 51.9% | BT-549 breast 69.8% | MDA-MB-435 melanoma 81.1% | SW-620 colon 62.6% | MCF7 breast 13% | HCC-2998 colon 28.8% | KM12 colon 38.2%
active: SR leukemia -24% | RPMI-8226 leukemia -41.6% | HCT-116 colon -53%

Cc1c(C(C)(C)O)cn2ncnc(Oc3ccc(NC(=O)Nc4ccc(Cl)c(C(F)(F)F)c4)cc3)c12
active: SR leukemia -3.12%
inactive: RPMI-8226 leukemia 37% | OVCAR-8 ovarian 49.1% | OVCAR-5 ovarian 100% | OVCAR-4 ovarian 21% | SK-OV-3 ovarian 83.9% | IGROV1 ovarian 37.6% | OVCAR-3 ovarian 26.2% | HS 578T breast 49.4% | NCI/ADR-RES ovarian 64% | T-47D breast 21.8% | BT-549 breast 58% | MDA-MB-435 melanoma 37.4% | SW-620 colon 62% | MCF7 breast 25.2% | HCT-116 colon 28.6% | HCC-2998 colon 85.7% | KM12 colon 24.8%

O=C(CC1(O)C(=O)Nc2ccc(Br)cc21)c1ccc(Cl)cc1 (centres undefined)
inactive: SR leukemia 103% | RPMI-8226 leukemia 96.7% | OVCAR-8 ovarian 96.6% | OVCAR-5 ovarian 124% | OVCAR-4 ovarian 97% | SK-OV-3 ovarian 88.3% | IGROV1 ovarian 93.2% | OVCAR-3 ovarian 102% | HS 578T breast 91.7% | NCI/ADR-RES ovarian 104% | T-47D breast 84.4% | BT-549 breast 99.9% | MDA-MB-435 melanoma 109% | SW-620 colon 99% | MCF7 breast 98% | HCT-116 colon 98% | HCC-2998 colon 104% | KM12 colon 99.5%
